RORg inh – qHTS for inhibitors of ROR gamma transcriptional activity; Nuclear receptor ROR-gamma (Mus musculus), P51450; Drosophila S2 Gal4-RORgamma UAS-luciferase reporter, 20 h; actives 5.4% (n = 310,000); Potency, µM (highest dose often 53.6 µM), without a hit: at the top dose activity change, negative = inhibition, hits mostly inhibitors; note: nearly all actives have a fitted effect of over 60% in size
Target sequence (P51450 whole entry, looked up, the tested form may be a part): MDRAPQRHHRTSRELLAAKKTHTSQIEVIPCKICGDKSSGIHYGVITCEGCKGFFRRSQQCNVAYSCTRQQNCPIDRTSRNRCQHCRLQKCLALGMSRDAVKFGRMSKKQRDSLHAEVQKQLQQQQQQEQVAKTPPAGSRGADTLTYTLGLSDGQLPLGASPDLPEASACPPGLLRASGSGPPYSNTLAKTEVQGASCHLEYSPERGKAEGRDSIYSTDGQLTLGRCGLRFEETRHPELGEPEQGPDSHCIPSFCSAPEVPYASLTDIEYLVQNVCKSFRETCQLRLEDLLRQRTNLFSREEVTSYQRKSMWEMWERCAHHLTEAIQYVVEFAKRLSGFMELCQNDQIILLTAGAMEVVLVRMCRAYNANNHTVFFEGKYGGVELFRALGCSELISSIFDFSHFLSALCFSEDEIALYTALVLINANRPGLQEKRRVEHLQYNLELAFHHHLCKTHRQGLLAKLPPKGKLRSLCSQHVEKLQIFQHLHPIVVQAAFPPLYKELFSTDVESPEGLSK
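Read-out: Photinus luciferase luminescence; inhibitors lower reporter signal. Insect Schneider cells with Gal4-ROR gamma fusion under metallothionein promoter, UAS reporter; 700 uM final copper sulfate induction, 20 hr, ambient temperature.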
NPSR antag – qHTS Assay for Antagonists of the Neuropeptide S Receptor: cAMP Signal Transduction. Q6W5P4. CHO-NPSR cells, cAMP TR-FRET, antagonist mode. Potency, µM (series often up to 38.3 µM), for inactives: at the top dose activity change, negative = inhibition, most hits filed as inhibitors. actives 1% (n = 220,000). AID 1461, 2008; note: nearly all actives have a fitted effect of over 50% in size
Gal4-VP16 FLuc – VP16 counterscreen qHTS for inhibitors of ROR gamma transcriptional activity; Drosophila S2 Gal4-VP16 UAS-luciferase, luminescence, 20 h; Potency, µM (top dose mostly 53.6 µM), for the others: at the highest dose activity, negative = inhibition, hits mostly inhibitors; actives 3.5% (n = 310,000);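 note: Gal4-VP16 expression switched on by copper sulfate through the metallothionein promoter; nearly all actives have a fitted effect of over 50% in size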
B2AR arrestin – qHTS assay of beta-arrestin-biased ligands of beta2-adrenergic receptor; Beta-2 adrenergic receptor (Homo sapiens), P07550; beta-arrestin recruitment to beta2AR, cell-based reporter; Potency, µM (series often up to 46.1 µM), inactives show at the top dose activation, usual class: activators; actives 0.02% (n = 330,000); AID 492947, 2010;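 note: 0% = DMSO controls and full agonism = EC100 isoproterenol or metaproterenol; nearly all actives have a fitted effect of over 65% in size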
* marks the source's active call; other numbers are inactive results; ? = inconclusive; . = no result shown; [ ] = remark or other dose. Hits are enriched below; roughly 5.7% of the tested compounds scored in any of these assays. Calls come from the whole dose curve; as a rule, active = well fitted curve in the direction sought with a large enough effect; inconclusive = small, poorly fitted or top-dose-only effect, or another doubt; inactive = no such curve, though single readings can be large; an effect the other way counts as inactive or inconclusive. Unless noted, % is set by controls: 0 for no effect and ±100 for the full control effect; potency is the fitted concentration of half-maximal effect.

SMILES	RORg inh	NPSR antag	Gal4-VP16 FLuc	B2AR arrestin
Cc1ccc2c(c1)c(N=NC(N)=S)c(O)n2Cc1ccccc1	1.6µM*	0%	2.5µM*	-1%
COc1ccc(-c2n[nH]c(C)c2-c2ccc(Cl)cc2)c(O)c1	4µM*	?	7.1µM*	0%
CCCCOc1cccc(C(=O)Nc2ccc(NC(=O)c3cccs3)cc2)c1	?	.	0.1µM*	-2%
CN(CC(=O)Nc1c(Cl)cccc1Cl)C(=O)CCNS(=O)(=O)c1ccccc1C(F)(F)F	.	.	.	-3%
CCC(=O)NC(=S)Nc1ccc(-c2nc3ccc(C)cc3s2)cc1	1.1µM*	0%[46.1 µM]	0.89µM*	0%
CNC(=S)NNC(=O)c1ccccc1Br	13µM*	9%	?	-1%
O=C(c1cn(-c2ccccc2)nc1-c1cccnc1)N1CCCC(C(F)(F)F)C1 (stereo not drawn)	.	.	.	-1%
COC(=O)c1ccc(C(NC(=O)OCc2ccccc2)/C(=C/[C@@H](C)C(=O)NC2CCCCC2)c2cccnc2)cc1 (stereo partly drawn)	?	.	1%	.
C=C(Br)Cn1c(CC(C)C)nc2ccccc21	35µM*	-11%[46.1 µM]	-6%	1%
CCC(Cc1ccccc1)NC(=O)CSc1ccsc1[N+](=O)[O-] (stereo not drawn)	3%	-10%[46.1 µM]	9%	0%
COC(=O)C1=C(C)N(Cc2ccccc2)C(=NCCCCO)N[C@H]1CCc1ccccc1	-2%	.	-2%	0%
O=c1[nH]c2cc(Cl)ccc2n1-c1ccccc1	15%	-4%[46.1 µM]	-3%	0%
COC(=O)/C=C/S(=O)(=O)c1ccc(NC(C)=O)cc1	5µM*	?	5µM*	-1%
CCc1nnc(NC(=O)CSc2nnc(-c3ccccc3NC(=O)c3ccccc3)o2)s1	2.2µM*	?	3.5µM*	?
CCOc1ccc(N2C(=O)CC(SCc3nc4ccccc4[nH]3)C2=O)cc1 (stereo not drawn)	11µM*	-11%	?	-1%
CCc1ccc(C2=CC(c3cc(Br)ccc3F)n3ncnc3N2)cc1 (stereo not drawn)	?	28%[46.1 µM]	14µM*	0%
CN1CC(=O)NC1=NC(=O)c1ccc(Cl)c(S(=O)(=O)N2CCCCCC2)c1	3.5µM*	-4%[46.1 µM]	16µM*	-1%
CNC(=S)NNC(=O)c1sc2cc(C(F)(F)F)cnc2c1-c1ccccn1	1.1µM*	-36%	-18%	0%
CCN1C(=O)/C(=C2/Sc3ccccc3N2CC)S/C1=N\c1ncn[nH]1	11µM*	-8%	5µM*	-1%
O=C(N/N=C/c1ccc[nH]1)c1ccc([N+](=O)[O-])cc1	4µM*	1%	5.6µM*	0%
CCOc1ccccc1-c1nnc2n1N=C(c1ccc(OC)c(OC)c1)CS2	-14%	.	0%	.
COc1ccc(NS(=O)(=O)c2cc(NC(=O)[C@H](C)NC(N)=O)ccc2N2CCCC2)cc1	.	.	.	0%
CCc1cccc(NC(=O)Cn2cc(C=O)c3ccccc32)c1	?	5%	2%	0%
COc1ccc(-n2nc3c(c2NC(=O)c2ccc(S(=O)(=O)N4CCOCC4)cc2)CS(=O)(=O)C3)cc1	8%	-8%	-1%	0%
CCOC(=O)/C(C#N)=C\C=C1C=CN(C)C=C1	-37%	13µM*	-22%	0%
SMILES	RORg inh	NPSR antag	Gal4-VP16 FLuc	B2AR arrestin
c1ccc(CNc2nc3ccccc3n2CCN2CCOCC2)nc1	3%	-13%[46.1 µM]	-5%	0%
COc1ccc(-c2csc(-c3[nH]cnc3N)n2)cc1	2%	-12%	-2%[10 µM]	-1%
COc1cccc(CNS(=O)(=O)c2ccc3c(c2)CC(C)N3C(=O)C2CC2)c1 (stereo not drawn)	-36%	.	?	0%
O=C(CCl)N1N=C(c2cccs2)CC1c1ccco1 (stereo not drawn)	11µM*	?	?	-1%
NS(=O)(=O)c1ccc(NC(=S)Nc2ccc(S(=O)(=O)N3CCCC3)cc2)cc1	3%	9%	-2%	0%
COC(=O)/C=C1\N/C(=N\c2nc(C)cc(C)n2)N(c2ccc(Cl)cc2)C1=O	-41%	9%	6%	0%
COc1ccc(-n2c(COc3ccccc3)n[nH]c2=S)cc1	7.1µM*	.	-11%	0%
COc1ccc(Br)cc1/C=C/C(=O)c1ccc(NC(C)=O)cc1	5µM*	?	10µM*	0%
O=C(Cn1c(=O)oc2ccccc21)Nc1n[nH]c(=S)s1	6%	7%	4%	0%
Cc1ccc(O)c(NC(=S)NC(=O)c2ccccc2Cl)c1	3.5µM*	-21%	13µM*	0%
COc1ccc(Cc2nnc(NC(=O)CSc3ccc(C)cc3)s2)cc1OC	11µM*	-12%[46.1 µM]	?	0%
Cc1cccc(NC(=S)NCc2ccco2)c1C	7.9µM*	4%	11µM*	-1%
CCOc1ccccc1C(=O)OCC(=O)Nc1nnc(-c2ccccc2)o1	.	.	.	0%
S=C(NCCc1ccccc1)N/N=C/c1ccccc1Cl	11µM*	-6%[46.1 µM]	?	0%
CCOc1ccccc1NC(=S)Nc1ccc(S(N)(=O)=O)cc1	11µM*	3%	-26%	0%
O=C(C[n+]1ccc(-c2nnc3n2CCCCC3)cc1)c1ccc(Cl)cc1	8%	7%	-2%	-1%
CC(=O)c1ccc(NC(=O)C(C)N2CCN(C/C=C/c3ccccc3)CC2)cc1 (stereo not drawn)	-11%	-14%	3%	-1%
COCCn1c(C)cc(C(=O)CSc2nc(C)c(C)c(C)n2)c1C	7%	6%	1%	0%
C#C[C@]1(O)CCC2C3CCC4=Cc5oncc5C[C@@]4(C)C3CC[C@@]21C (stereo partly drawn)	-33%	.	0%	.
Cc1ccc(NC(=S)NC(=O)C2CCCC2)c(Br)c1	.	.	.	0%
CC(=C/C=C/C(C)=C/C=C/C=C(C)/C=C/C=C(C)/C=C/C(=O)O)/C=C/C(=O)O	14%	.	0%	.
O/N=C/c1ccc2cccc(OCc3ccccc3)c2n1	-1%	.	0%	0%
Oc1ccc(/C=N/Nc2ncc(Cl)cc2Cl)cc1	?	.	6%	-1%
COCCNc1cc(-c2ccccc2C)ncn1	1%	.	4%	.
Cc1cc(/C=N/NC(N)=S)c(C)n1-c1ccc(Cl)c(Cl)c1	1.4µM*	-42%	3.2µM*	14%
Cc1ccc(/C=N/Nc2nncn2N)cc1	?	.	13µM*	0%
CCc1nc2ccccc2n1CCC(C)C	10µM*	-10%[46.1 µM]	13µM*	0%
COc1cc(/C=C2\C(=O)ON=C2c2ccccc2)cc(Br)c1O	?	.	?	-1%
O=C(NCc1ccccc1F)C1CCCN1S(=O)(=O)c1ccc(F)cc1 (stereo not drawn)	?	.	-2%	0%
CCc1nnc(NC(=O)CSc2nccn2-c2cc(C)cc(C)c2)s1	18µM*	-10%[46.1 µM]	?	0%
